Our source for the growth values is PubChem BioAssay (NCI).

The panel holds about 83,000 compounds, 20% with a hit somewhere; the sample as a whole holds those more often.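 Growth was measured after 48 h exposure to one concentration of compound in 96-well plates. Values under 10 count as active.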 Values without a mark were called inactive. Calls of active or inactive are those of the source.

The first assay relates to NCI-H322M lung. Nature of the assay: NCI-60 one-dose screen, 48 h (100 = growth as untreated, 0 = no growth, -100 = all killed). The following applies: 10 µM unless noted.
For `COc1cc([C@@H]2NC(=O)NC(C)=C2C(=O)Nc2nc(-c3ccc(Cl)cc3)cs2)ccc1O`, the growth is 95.4%.

Turning to `N#C/C(=C\c1c(-c2ccccc2)[nH]c2ccccc12)C(=O)c1ccccc1`, the growth was 53.3%.

Turning to `CCN(CC)c1cc(C)c2cc(NC(=O)c3cccc(OC)c3)ccc2n1`, the growth was 109%.

Take `COc1nc2c(c(=O)n1C)N=C1c3ccccc3C(=O)C1C(c1ccccc1)N2` (stereo not given): the growth is 104%.

With `CCOc1ccccc1CN1CCc2nc3cc(C(C)(C)C)[nH]n3c(=O)c2C1`, the growth was 101%.

As to `COc1ccc(-n2c(C(O)c3ccccc3)n[nH]c2=S)cc1` (stereo not given), the growth is 102%.

Take `CC(=O)n1cc(-c2c[nH]c3ccccc23)c(-c2ccc(Cl)cc2)n1`: the growth was 83.6%.

With `N#CC(C#N)=Cc1c(-c2ccccc2)[nH]c2ccccc12`, the growth is 61%.

`Nc1ccc(C2c3ccccc3Oc3ccccc32)cc1`: the growth is 99.8%.

As to `COc1cc(C#N)cc2[nH]c(=O)oc12`, the growth was 106%.

The subject of the next assay is HOP-62 NSCLC. Described as above. To be noted: 10 µM unless noted.
For `OC(c1ccccc1)c1nnc(SCc2ccccc2)n1Cc1ccccc1` (stereo not given), the growth is 91.5%.

`COc1ccc(/C=C2\SC(=Nc3ccccc3)NC2=O)cc1`: the growth was -95.3% (active).

For `COc1ccc(-n2c(C(O)c3ccccc3)nn(CN3CCOCC3)c2=S)cc1` (stereo not given), the growth was 101%.

Regarding `CN(O)c1nc(N(C)O)nc(N2CCOCC2)n1`, the growth was 34.5%.

`O=C(NC(=S)Nc1cccc(NC(=S)NC(=O)c2ccccc2)c1)c1ccccc1`: the growth is 52.5%.

As for `Cn1c2c(c(=O)[nH]c1=O)NC1=C(C(=O)c3ccccc31)C1(C=C(O)c3ccccc31)N2` (stereo not given), the growth was 101%.

Turning to `Nc1nc(Nc2cccc(F)c2)nc2ccccc12`, the growth is 65.7%.

As for `COc1cc(OC)cc(N2C(=O)N(Cc3ccc(C(C)(C)C)cc3)c3ccccc3S2(=O)=O)c1`, the growth is 95.2%.

As for `CC/C=C\C[C@H](O)C/C=C1/C(=O)C=C[C@@H]1C/C=C\CCCC(=O)OCCS(=O)(=O)c1ccccc1`, the growth is 22.1%.

Consider `COc1ccc(C2Nc3ncnc(N)c3N=C3c4ccccc4C(=O)C32)cc1` (stereo not given), for which the growth was 85.2%.

As for `O=CCCCC(O)C=O` (stereo not given), the growth is 95%.

On to `COC(=O)/C(=C\c1c(-c2ccccc2)[nH]c2ccccc12)S(C)(=O)=O`, for which the growth was 38.2%.

For `COc1ccc(-c2nsc3c2NC(=O)CC3c2ccsc2)cc1` (stereo not given), the growth is 33.5%.

Turning to `FC(F)(F)c1cccc(Nc2nc(-c3ccccc3)nc3ncccc23)c1`, the growth was 84.5%.

As to `COC(=O)/C(=C\c1c(C)[nH]c2ccccc12)S(=O)(=O)c1ccccc1`, the growth was 29.8%.

On to `O=Nc1c(O)ccc2ccccc12.O=Nc1c(O)ccc2ccccc12.O=Nc1c([O-])ccc2ccccc12.[Fe+3]`, for which the growth is 87.6%.

As to `COc1cccc(C(=O)Cn2cc(/C=C(\C#N)S(=O)(=O)c3ccccc3)c3ccccc32)c1`, the growth is 83.1%.

With `CC(=O)O[C@@H]1/C=C/C(=O)N[C@@H](C)CCC/C=C/[C@@H]2CCC[C@H]21`, the growth is 99%.

As to `CC(C)(C)c1ccc(C2CC(=O)C3=C(C2)Nc2ccccc2N(C(=O)c2ccccc2Cl)C3c2ccc(F)cc2)cc1` (stereo not given), the growth is 25.3%.

Turning to `O=C1/C=C/[C@@H](O)[C@@H]2C[C@@H](O)C[C@H]2/C=C/CCCCO1`, the growth was 23.8%.

For the compound `CN1CCN(c2nc(Nc3ccc(O)cc3)nc3ccccc23)CC1`, the growth is 74.5%.

For the compound `O=C(NN1C(=O)CSC1c1ccc(Cl)cc1)c1[nH]c2ccc(F)cc2c1-c1ccccc1` (stereo not given), the growth was 78.1%.

As for `CSc1nc2c(c(=O)n1C)N=C1c3ccccc3C(=O)C1C(c1ccccc1)N2` (stereo not given), the growth was 76.9%.

Regarding `CCCC(=O)CC(C)=O.CCCC(=O)CC(C)=O.[Cu]`, the growth is 94.3%.

Take `N#C/C(=C\c1c(-c2ccccc2)[nH]c2ccccc12)S(=O)(=O)c1ccccc1`: the growth was 39.2%.

`O=C(Nc1ccc(Cl)cc1)c1cc2ccccc2cc1OP(=O)(O)O`: the growth was 32.3%.

Turning to `COc1ccc(/C=C2\N=C(c3ccccc3)N(c3ccc(-c4nc5ccc(C)cc5s4)cc3)C2=O)cc1`, the growth is 99.2%.

`CSc1nc2c(c(=O)[nH]1)N=C1c3ccccc3C(=O)C1C(c1ccccc1)N2` (stereo not given): the growth is 45.5%.

In the case of `CCOC(=O)c1c(Cl)c2c(n1Cc1ccccc1)-c1oncc1CCC2`, the growth was 80%.

Regarding `COc1cc([C@@H]2NC(=O)NC(C)=C2C(=O)Nc2nc(-c3ccc(Cl)cc3)cs2)ccc1O`, the growth is 86.1%.
